# Sm TGR inh: qHTS Assay for the Inhibitors of Schistosoma Mansoni Peroxiredoxins; purified TGR, DTNB reduction, TNB absorbance 405 nm; AID 485364, 2010; actives 3% (n = 360,000); Schistosoma mansoni thioredoxin glutathione reductase (TGR), Q962Y6; Potency, µM (top dose mostly 114 µM), for the others: at the highest dose activity change, negative = inhibition, actives largely listed as inhibitors; active = well fitted inhibition curve with a large enough effect; inconclusive = small, poorly fitted or top-dose-only effect; inactive = no such curve, though single readings can be large or run the other way; note: % is set by controls: 0 for no effect and ±100 for the full control effect; nearly all actives have a fitted effect of over 60% in size
#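 First, TGR (20 nM dispensed) and NADPH were mixed with compound. Second, a 15 min room-temperature incubation followed. Third, further NADPH and then DTNB were added to start the reaction. Finally, TNB absorbance was monitored kinetically.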
# SARS PLpro yeast: qHTS of Yeast-based Assay for SARS-CoV PLP. S. cerevisiae expressing SARS-CoV PLpro, growth rescue. Potency, µM (doses to about 32.9 µM), for inactives: top-dose activity, positive = growth rescue, usual class: activators. actives 0.19% (n = 330,000). AID 485353, 2010; calls by dose curve; note: 0% is about no effect; nearly all actives have a fitted effect of over 55% in size
# The depositor's hits bear a star; ? = inconclusive; · = no result given. Rows were chosen to be rich in hits. Some 3% of all compounds tested hit in one or more screens of this group. Potency is the fitted concentration of half-maximal effect.
SMILES,Sm TGR inh,SARS PLpro yeast
Nc1ccc(N(CCO)CCO)cc1,7.08µM*,-0.1%
COc1cccc(C2/C(=C(/O)c3ccccc3)C(=O)C(=O)N2Cc2ccco2)c1 (stereo not drawn),50.1µM*,0.3%
CCc1ccc(N2C(=O)CSC23C(=O)N(Cc2cccc(OC)c2)c2ccccc23)cc1 (stereo not drawn),9.7%,·
O=C(c1ccc(Cl)cc1)N1CCN(CCc2ccncc2)CC1,-26.7%,·
Cc1ccc(S(=O)(=O)/N=C2\C=C(Nc3cccc(C(=O)O)c3)C(=O)c3ccccc32)c(C)c1,?,-0.4%
COc1ccc(S(=O)(=O)Cc2ccc(C(=O)N3CCN(C(=O)c4ccco4)CC3)o2)cc1,?,6.2%
N#CCCCN1C(=O)C(=C(C#N)C#N)c2ccccc21,2.51µM*,-0.9%
O=C(Nc1ccc(S(=O)(=O)N2CCCC2)cc1)c1ccc([N+](=O)[O-])o1,·,-5.4%
CC1=C(C(N)=O)C(c2cccc(C)c2)n2nc(-c3cccc(C)c3)nc2N1 (stereo not drawn),-1.7%,·
CC1=C(C(=O)N2CCN(c3cccc(Cl)c3)CC2)C2(CCCCC2)OC1=O,-16.0%,·
O=C(CC(=O)c1ccccc1)Nc1ccc(Cl)cc1,31.6µM*,-6.4%
CCN(CC)CCCNC(=O)c1c(C)oc2ncnc(N3CCOCC3)c12,3.7%,·
C=CCc1cc(C(=O)N2CCCCC2)ccc1O,3.0%,1.7%
CCOc1ccccc1N1C(=O)CC(N(O)c2ccccc2)C1=O (stereo not drawn),?,9.1%
O=C(CCNNC(=O)c1ccncc1)NCc1ccccc1,39.8µM*,0.6%
CN(c1ccccc1)S(=O)(=O)c1cccc(C(=O)NCCc2ccc(O)c(O)c2)c1,15.8µM*,2.6%
O=c1c(-c2cc(-c3ccc(F)cc3)nc3c2COc2ccc(Cl)cc2-3)coc2ccc(F)cc12,-0.3%,·
Cc1c(NC(=O)c2cc(=O)c3cc(Cl)ccc3o2)c(=O)n(-c2ccccc2)n1C,1.5%,·
O=C1C(=O)N(Cc2ccco2)C(c2cccc(Cl)c2)/C1=C(\O)c1ccc2c(c1)OCCO2 (stereo not drawn),35.5µM*,15.5%
COc1ccc(N2CCN(C(=O)c3c(C)oc4ncn(CC(C)C)c(=O)c34)CC2)cc1,-2.1%,·
CCOc1ccccc1NC(=O)C(C)n1nnc2sc3c(c2c1=O)CCCC3 (stereo not drawn),4.1%,·
Nc1nc(CCl)nc(Nc2ccccc2)n1,39.8µM*,-4.5%
COc1ccc2c(c1)c1c(c(=O)n(Cc3ccccc3)c(=O)n1Cc1cccc(Cl)c1)n2C,8.2%,·
Cc1noc(C)c1S(=O)(=O)Nc1ccc(C(=O)Nc2ccc(Br)cc2)cc1,-6.8%,·
COc1ccc(/C(C)=N/Nc2nc(C)c(C(C)=O)s2)cc1,-5.7%,9.8%
SMILES,Sm TGR inh,SARS PLpro yeast
O=C(c1ccccc1Cl)N(Cc1ccco1)c1ccccn1,-0.2%,·
Cc1ccc(S(=O)(=O)Cc2ccc(C(=O)O)o2)cc1,22.4µM*,14.9%
CCOC(=O)c1ccc(-n2c(CCC(=O)O)ccc2-c2ccccc2)cc1O,17.8µM*,·
CCc1ccc(C2c3c(oc4ccc(C)cc4c3=O)C(=O)N2c2nc(C)c(C)s2)cc1 (stereo not drawn),11.8%,·
NS(=O)(=O)c1ccc(-c2ccc(C=C3C(=O)NC(=S)NC3=O)o2)cc1,2.24µM*,0.9%
CSc1cccc(CNC(=O)CC2C(=O)NCCN2CC(C)(C)C)c1 (stereo not drawn),39.8µM*,-1.1%
COc1ccc(CNC(=O)CCc2nc3cccnc3n2Cc2ccccc2)cc1,-2.8%,·
CC(=O)Nc1cc2c(cc1NC(=O)Cn1nc(-c3ccccc3F)ccc1=O)OCCO2,44.7µM*,2.9%
CCCc1ncc(C[n+]2ccccc2C)c(N)n1,44.7µM*,·
CC(=O)OCC1=C(C(=O)O)N2C(=O)C(NC(=O)C(C)Cn3cc(Cl)cn3)C2SC1 (stereo not drawn),28.2µM*,0.2%
Cc1cc(C)n(CCc2nc3c4ccccc4nc(N4CCN(c5ccc(F)cc5)CC4)n3n2)n1,5.8%,·
CCOc1ccc(C(=O)Nc2cccc(NC(=O)c3ccc(C(C)(C)C)cc3)c2)cc1Br,14.5%,·
CCOc1ccccc1NC(=O)CC(c1ccc(F)cc1)N1Cc2ccccc2C1=O (stereo not drawn),3.8%,·
COc1ccc(NC(=O)Cn2cnc3ccc(S(=O)(=O)N4CCC(C)CC4)cc3c2=O)cc1OC,18.1%,·
N#Cc1c(SCC(=O)Nc2ccc(C(F)(F)F)cc2)sc2c(O)cc(=O)[nH]c12,-25.9%,0.9%
CCOC(=O)c1oc2ccccc2c1NC(=O)CCl,5.62µM*,-0.8%
O=C(Nc1cc2c(cc1C(=O)c1cccc(Br)c1)OCCO2)c1ccccc1F,-5.3%,·
O=S1(=O)CCN(Cc2ccc(Cl)c(Cl)c2)CC1,14.6%,-8.8%
COc1ccc(C2(C(=O)NCc3ccco3)CCCC2)cc1OC,44.7µM*,3.6%
COc1ccc(-n2nnnc2SCC(=O)NCc2ccco2)cc1OC,-9.4%,-16.6%

# Source: PubChem
